# According to PubChem BioAssay AID1117361 (Southern Research Institute, 2015):
# Screen size: about 3,600 compounds; about 900 (25%) were called active. The rule behind the calls is not given here. Not all results are given here. Where a call stands in place of a potency, no number is given. Potency and affinity values are given separately.
# Target: Protein Tat (Human immunodeficiency virus type 1 group M subtype B (isolate HXB2)) (UniProt P04608)
# Test: inhibitors of Tat binding to TAR RNA, dose response, counter-screen for Vif-APOBEC3G degradation inhibitor project, biochemical, fluorescence polarization, FAM-labeled TAR RNA (AID 1117361)
# Settings: outcome: dose series up to 100 µM unless noted; series mostly up to 100 µM
row,Structure (SMILES),outcome
1,FC(F)(F)c1cccc(Oc2ccc3c(C(F)(F)F)cc(C(F)(F)F)nc3n2)c1,inactive
2,O=C(Cc1c(F)cccc1Cl)NNC(=O)c1ccccc1Cl,inactive
3,CCc1ccccc1NC(=O)CC(O)(C(=O)OC)C(F)(F)F (centres undefined),inactive
4,O=C(CN1C(=O)NC2(CCCCCCC2)C1=O)NCc1ccc2c(c1)OCO2,inactive
5,O=C(CN1C(=O)NC2(CCCCC2)C1=O)NCCC1=CCCCC1,inactive
6,Cc1ccc(C(=O)COC(=O)CNC(=O)Cc2ccccc2)cc1[N+](=O)[O-],inactive
7,O=C(CN1C(=O)NC(c2ccc(F)cc2)C1=O)Nc1ccc2c(c1)OCCO2 (centres undefined),inactive
8,O=C(CSc1nnc(-c2cccs2)o1)OC1CCCCC1,inactive
9,CC1=C(C(=O)NCc2ccco2)C2(CCC(C)CC2)OC1=O (centres undefined),inactive
10,O=C1COc2ccc(C(=O)NCc3ccco3)cc2N1,inactive
11,Fc1ccc2[nH]c3c(N4CCc5ccccc5C4)ncnc3c2c1,inactive
12,CC1CCN(C(=O)C2c3ccccc3C(=O)N3CCc4ccccc4C23)CC1 (centres undefined),inactive
13,COc1ccc(-n2c(=O)[nH]cc(C(=O)N3CCc4ccccc43)c2=O)cc1,inactive
14,CCOc1ccc(C(=O)NC2CCN(S(=O)(=O)CC)CC2)cc1,inactive
15,CNS(=O)(=O)c1cccc(C(=O)OCc2cc(Cl)cc3c2OCOC3)c1,inactive
16,COCCn1c(SCC(=O)Nc2cc(C)on2)nc2cc(Cl)ccc2c1=O,inactive
17,CCN(CC)CCN=CC1=C(O)CNC1=O,inactive
18,CCOc1ccccc1N1C(=O)c2ccc(C(=O)Nc3cccnc3)cc2C1=O,inactive
19,C[C@H](NC(=O)NCc1cccs1)C(=O)O,inactive
20,CCOC(=O)c1c(C)[nH]c(C)c1C(=O)COC(=O)c1cccc(S(=O)(=O)NC)c1,inactive
21,COc1ccc(NC(=O)/C(C#N)=C/c2ccc(Br)o2)cc1,inactive
22,COc1ccc(NC(=O)/C(C#N)=C/c2ccc(Sc3nncn3C)c([N+](=O)[O-])c2)cc1,inactive

row,Structure (SMILES),outcome
1,CCN(c1ccc(NC(=O)COC(=O)c2ccc([N+](=O)[O-])o2)cc1)C(C)C,inactive
2,CCOC(CCNC(=O)c1cn(C)c(=O)c2c1c1ccccc1n2C)OCC,inactive
3,COc1ccccc1-n1c(SCC(=O)NCc2ccc3c(c2)OCO3)nc2cc([N+](=O)[O-])ccc21,inactive
4,Nc1cc(N)nc(SCc2cc([N+](=O)[O-])cc3c2OCOC3)n1,inactive
5,COCCn1c(N)c(N(Cc2ccccc2)C(=O)C2CCCCC2)c(=O)[nH]c1=O,inactive
6,Cc1ccc(S(=O)(=O)N2CCN(Cc3nc4sc(C)c(C)c4c(=O)[nH]3)CC2)cc1,inactive
7,CCc1ccc(C(=O)Nc2ccc(S(=O)(=O)Nc3nc(C)cc(C)n3)cc2)o1,inactive
8,CCn1ncc(Br)c1C(=O)Nc1sc2c(c1C(N)=O)CCC2,inactive
9,O=C(NC12CC3CC(CC(C3)C1)C2)c1ccc(S(=O)(=O)N2CCOCC2)cc1,inactive
10,CCOC(=O)CNC(=O)Cn1cnc2c(nnn2-c2ccc(F)cc2)c1=O,inactive
11,Cc1nc2nc(COc3ccccc3)[nH]n2c(=O)c1Cc1ccccc1,inactive
12,O=c1cc2c(n[nH]1)CCCC2,inactive
13,O=C(Nc1cccc(Cl)c1)C1=Cc2cc(Cl)ccc2OC1,inactive
14,CCN(CC)S(=O)(=O)c1cccc(NC(=O)/C=C/c2cccc([N+](=O)[O-])c2)c1,inactive
15,O=C(CSc1ncnc2ccccc12)Nc1cccc(S(=O)(=O)N2CCOCC2)c1,inactive
16,Cc1nc(NC(=O)/C=C/c2ccccc2)sc1C(=O)Nc1ccccc1,inactive
17,COc1ccc(NC(=O)/C=C/c2ccc(S(=O)(=O)N3CCOCC3)cc2)cc1,inactive
18,Cc1ccc(NC(=O)/C=C\C(=O)O)c([N+](=O)[O-])c1,inactive
19,Cc1sc2nc(SCC(=O)N3CCOCC3)[nH]c(=O)c2c1C,inactive
20,Cc1cc(C)cc(C(=O)N2CCC(C(N)=O)CC2)c1,inactive
21,O=C(CNS(=O)(=O)c1ccccc1)OCC(=O)c1ccc(OC(=O)c2ccccc2)cc1,inactive
22,O=C1CCc2cc(S(=O)(=O)NC(Cc3ccccc3)C(=O)NCC3CCCO3)ccc2N1 (centres undefined),inactive

row,Structure (SMILES),outcome
1,NC(=O)c1nsnc1-c1ccccc1O,inactive
2,CC1C=CC=CC=CC=CC=CC=CC=CC(OC2OC(C)C(O)C(N)C2O)CC2OC(O)(CC(O)CC(O)C(O)CCC(O)CC(O)CC(=O)OC(C)C(C)C1O)CC(O)C2C(=O)O (centres undefined),inactive
3,COc1ccc(S(=O)(=O)N(C)Cc2cccs2)cc1Br,inactive
4,O=C(OCn1nnc2ccccc2c1=O)C1=COCCO1,inactive
5,CC(=O)Nc1ccc(N=Nc2ccccc2)cc1,inactive
6,O=C(NCCNC(=O)c1cc(OCC(F)(F)F)ccc1OCC(F)(F)F)Nc1cccc(C(F)(F)F)c1,inactive
7,Cc1cc(-c2ccccc2)nc(Oc2ccc(C(C)(C)C)cc2)c1S(C)(=O)=O,inactive
8,CCc1nnc(NC(=O)CSc2nnc(Cc3ccccc3)n2-c2ccc(OC)cc2)s1,inactive
9,COc1ccc(C(=O)NC2CC3CCCC(C2)N3CC(C)C)cc1 (centres undefined),inactive
10,COc1ccc(CN2CCNC(=O)C2CC(=O)NC2CCCC2)cc1OC (centres undefined),inactive
11,C=C1Cn2c(nnc2-c2ccc(Cl)cc2)S1,inactive
12,Cc1ccc(C)c(OCCC(=O)Nc2ccccc2C(=O)NC2CC2)c1,inactive
13,Cc1ccc2c(Cl)cc(Cl)c(OCC(=O)NCc3ccco3)c2n1,inactive
14,CCC1CCC2(CC1)NC(=O)N(CC(=O)Nc1ccc(OC)c(Cl)c1)C2=O (centres undefined),inactive
15,CC(C)(C)NC(=O)COC(=O)c1cc(S(=O)(=O)N2CCCCC2)ccc1N1CCOCC1,inactive
16,CCOCCCNC(=O)c1ccccc1Br,inactive
17,O=C1[C@@H]2CSCN2C(=O)CN1CCc1cccc(F)c1,inactive
18,COc1ccc(C(=O)Cn2c(=N)n(C)c3ccccc32)cc1,inactive
19,CCn1c(CNC(C)=O)nnc1SCC(=O)c1ccc(Br)cc1,inactive
20,CCN(c1ccccc1)S(=O)(=O)c1ccc(C(=O)NNC(=O)c2ccccc2F)cc1,inactive
21,CN(C(=O)CSc1nnc(N)s1)c1c(N)n(Cc2ccccc2)c(=O)[nH]c1=O,inactive
22,CC(C)CN(C(=O)CN1CCN(S(=O)(=O)c2ccccc2)CC1)c1c(N)n(CC(C)C)c(=O)[nH]c1=O,inactive

row,Structure (SMILES),outcome
1,Cc1cccc(N2CCN(CC(=O)Nc3nccs3)CC2)c1C,inactive
2,COC(=O)CSc1nnc(CNC(=O)c2ccccc2OC)n1-c1ccc(OC)cc1,inactive
3,CS(=O)(=O)N1CCCC(C(=O)NCCCN2CCC(Cc3ccccc3)CC2)C1 (centres undefined),inactive
4,O=C1C2C3CC(C(Br)C3Br)C2C(=O)N1c1ccccn1 (centres undefined),inactive
5,CCOc1ccc2nc(N3CCCC(C(=O)NCCCN4CCOCC4)C3)sc2c1 (centres undefined),inactive
6,COc1cc(OC)c2ccc(=O)oc2c1C(CCN1CCCC(C)C1)c1ccc2c(c1)OCO2 (centres undefined),inactive
7,O=C1C(Cc2ccccc2)SC(=Nc2ccccc2)N1c1ccccc1 (centres undefined),inactive
8,COc1ccc2[nH]c(C(=O)O)c(CCN3C(=O)c4cccc([N+](=O)[O-])c4C3=O)c2c1,inactive
9,COc1ccc2nc(NNC(=O)c3cc(=O)c4ccccc4o3)sc2c1,inactive
10,Cc1ccc2cc3c(NC(=O)c4cccnc4)nn(C)c3nc2c1,inactive
11,O=C1C2CCCN2C(c2ccccc2)N1c1nccs1 (centres undefined),inactive
12,O=C1NN(c2cccc(Br)c2)C(=O)/C1=C\c1ccccc1,inactive
13,CCCCc1cc(=O)oc2cc(OCC(=O)N(CC)CC)c(Cl)cc12,inactive
14,Cc1ccccc1C(=O)NCC(=O)OC(C)C(=O)NC(C)CCc1ccccc1 (centres undefined),inactive
15,CC(C)(C)n1nc2c(c1NC(=O)c1ccc(Br)o1)CS(=O)C2 (centres undefined),inactive
16,O=C(Nc1cccc(OC(F)(F)F)c1)c1ccc(Br)o1,inactive
17,Cc1cc(C)c2nc(SCC(=O)NCCN3C(=O)CSC3=O)cc(C)c2c1,inactive
18,CCN(CC)CCNC(=O)Cc1c(C(=O)O)n(C)c2ccccc12,inactive
19,COc1ccc(NC(=O)CN2CCC(C(N)=O)CC2)cc1,inactive
20,O=c1cc(CO)oc(C(Nc2ccccn2)c2ccc(F)cc2)c1O (centres undefined),inactive
21,OCCNc1ccc(Cl)cc1,inactive
22,O=C(c1ccco1)N1CCN(C(=O)c2cn(-c3ccccc3)nc2-c2ccccc2)CC1,inactive

row,Structure (SMILES),outcome
1,O=C(c1ccco1)N1CCN=C1SCc1cccc(Cl)c1,inactive
2,CC(C)(C)c1cc(C(C)(C)C)cc(S(=O)(=O)CCc2ccccn2)c1,inactive
3,C#CC(=O)N(c1cc(OC)ccc1OC)C(C(=O)NC1CCCC1)c1cccs1 (centres undefined),inactive
4,COc1ccccc1-c1c(C)[nH]n2c(=O)c(Cc3ccccc3)c(C)nc12,inactive
5,CCOC(=O)Nc1nnc(-c2ccccc2OC)s1,inactive
6,O=C(O)Cn1c(SC2CCCCC2)nc2ccccc21,inactive
7,Cc1nn(Cc2ccc(Cl)cc2)c(C)c1NC(=O)c1cc(-c2ccc3c(c2)OCO3)on1,inactive
8,Cc1cc(C)cc(NC(=O)CN2CCC(NC(=O)Cc3ccccc3)CC2)c1,inactive
9,CC(C)c1ccc(-c2nc(N3CCCC3)nc3n[nH]c(N)c23)cc1,inactive
10,N#Cc1ccc(N2CCN(C(=O)c3cccc(F)c3)CC2)c(F)c1,inactive
11,CC(C)Oc1ccc2ccccc2c1C=O,inactive
12,Cc1cc(C)n2nc(SC(C)C(=O)N3CCCC3)nc2n1 (centres undefined),inactive
13,Cc1nc(OCc2ccccc2)c2ccccc2n1,inactive
14,COc1ccc(CCNCc2ccc(OCc3ccccc3)cc2)cc1,inactive
15,Oc1ccc(/C=N/N=C/c2ccc(O)c(O)c2)cc1O,inactive
16,O=c1cc(CSc2ccccn2)c2ccccc2[nH]1,inactive
17,Cc1ccnc(N2CCCC(C(=O)Nc3cc(F)ccc3C)C2)n1 (centres undefined),inactive
18,Cn1c(=O)c2c(ncn2CCCNC2=CC(C)(C)CC(=O)C2)n(C)c1=O,inactive
19,N=C1C(c2nc3ccccc3c(=O)[nH]2)=C(O)CN1c1ccccc1,inactive
20,C/C(=N\OCC(=O)Nc1ccc2c(c1)OCCO2)c1ccc2c(c1)OCCO2,inactive
21,O=C(Nc1ccc2c(c1)OCCO2)C1CCC1,inactive
